Experimental findings from PubChem BioAssay AID624256 (NMMLSC, 2012) are described below.

The campaign covered roughly 360,000 compounds. About 3,700 (1%) were called active. Not shown: some 2% with an inconclusive outcome. The sample holds actives, similar compounds and a random draw of the others, so the mix is not that of the screen.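 The calls were made as follows: active = normalized GFP-positive differentiation at or above the plate's own cutoff, the solvent-only control mean plus 3 SD; inconclusive = no clear call, values can overlap the other calls; inactive = the rest.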

The experiment in a line: HoxA9-arrested leukemia cell differentiation promoters – flow cytometry, MLPCN library, primary screen (AID 624256).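 As to GFP+ MAC1+ double positive: cells exposed to compound for four days before flow analysis.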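 As to normalized GFP-positive differentiation: cells exposed to compound for four days before flow analysis; 0% = DMSO wells and 100% = fulvestrant positive control at 5 µM.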 The following applies: ER-HoxA9 myeloid progenitors, lysozyme-GFP differentiation, at 10 µM; GFP+ MAC1+ double positive: measured here: differentiation confirmed by MAC1 staining, stronger effect = higher value; normalized GFP-positive differentiation: stronger effect = higher value.
Turning to `Cn1nc(C(F)(F)F)c2cc(C(=O)N3CCOCC3)sc21`, the GFP+ MAC1+ double positive was 0.1% and the compound was called inactive.

With `C=CCNc1nc(N)c([N+](=O)[O-])c(NC2CCCCC2)n1`, the GFP+ MAC1+ double positive stood at 1% and the outcome was inactive.

As to `COC(=O)c1ccc(NCc2cc(O)ccc2O)cc1`, the GFP+ MAC1+ double positive amounted to 1.6% and the result was inactive.

In the case of `c1ccc(C[C@H]2CNCCN2CCC23CC4CC(CC(C4)C2)C3)cc1`, the GFP+ MAC1+ double positive was found to be 4% and the normalized GFP-positive differentiation is 18.5% (active).

In the case of `O=C(C[C@H]1CC[C@@H](NC(=O)c2ccncc2)[C@@H](CO)O1)NCC1CC1`, the GFP+ MAC1+ double positive worked out at 0.9% and the compound was called inactive.

As for `Cc1nc(Nc2ccc3c(c2)OCCO3)c2nnn(Cc3ccccc3Cl)c2n1`, the GFP+ MAC1+ double positive worked out at 18.1% and the normalized GFP-positive differentiation was 21.9% (active).

On to `CCOC(=O)[C@H]1Nc2ccc(Cl)cc2[C@@H]2[C@H]1C1CC(c3ccccc31)N2C(=O)OCc1ccccc1` (stereo partly drawn), for which the GFP+ MAC1+ double positive was 1% and the outcome was inactive.

On to `COc1cc(/C=C2/SC(=S)N(Cc3ccccc3)C2=O)cc(OC)c1O`, for which the GFP+ MAC1+ double positive was determined as 6.9% and the normalized GFP-positive differentiation is 111% (active).

For the compound `CCOC(=O)[C@]12CCC=C1N(Cc1cccc3ccccc13)C(=O)[C@H](CC(=O)NCc1cccc(C(F)(F)F)c1)C2`, the GFP+ MAC1+ double positive is 0.3% and the outcome was inactive.

As for `Cc1nc2c(OCc3cccc(Cl)c3)cccn2c1N(C)CC1CC1`, the GFP+ MAC1+ double positive came out at 0.4% and the call was inactive.

Take `O=C(Cc1c(O)c2ccccc2[nH]c1=O)NCc1ccccc1`: the GFP+ MAC1+ double positive stood at 0.1% and the compound was called inactive.

For the compound `COc1ccc(S(=O)(=O)NC(=O)C2(C)CCN2C(=O)COc2ccc(Cl)cc2)cc1` (stereo not drawn), the GFP+ MAC1+ double positive came to 0.8% and the compound was called inactive.

Regarding `CC1CN(Cc2ccccc2)C(=S)NC1=O` (stereo not drawn), the GFP+ MAC1+ double positive stood at 0.4% and the compound was called inactive.

For `O=C(Nc1ccc(Cl)cc1)c1csc([C@H]2C[C@H](O)[C@@H](CO)O2)n1`, the GFP+ MAC1+ double positive was found to be 0.4% and the call was inactive.

On to `Cc1cccc(C)c1NC(=O)C(c1ccc(C(F)(F)F)cc1)n1c(=O)c(-c2ccco2)nc2ccccc21` (stereo not drawn), for which the GFP+ MAC1+ double positive was 2.6% and the compound was called inactive.

For the compound `COC(=O)c1ccc2nc(-c3ccc(OC)c(OC)c3)c(Cc3ccccc3)n2c1`, the GFP+ MAC1+ double positive amounted to 0.7% and the result was inactive.

With `Cc1ccc(-c2c(N)nc3ncccn23)cc1`, the GFP+ MAC1+ double positive worked out at 1.5% and the outcome was inactive.

`CN(C)c1ccc(C=C2C(=O)OC3(CCCC3)OC2=O)cc1`: the GFP+ MAC1+ double positive was 0.1% and the compound was classed as inactive.

In the case of `CC(C)Oc1ccc(Cc2n[nH]c(=S)n2Cc2ccccc2)cc1Cl`, the GFP+ MAC1+ double positive came to 0.3% and the compound was classed as inactive.

Take `CC(C)CNC(=O)COC(=O)/C=C/c1ccccc1[N+](=O)[O-]`: the GFP+ MAC1+ double positive was 4.9% and the normalized GFP-positive differentiation was 14.3% (active).

Take `COC(=O)[C@]12CCCCC=C1N(Cc1cccc3ccccc13)C(=O)[C@H](CC(=O)N1CCOCC1)C2`: the GFP+ MAC1+ double positive turned out to be 0.7% and the compound was classed as inactive.

Take `CCN(CC)S(=O)(=O)c1cc(C(=O)Nc2cc(S(=O)(=O)N3CCOCC3)ccc2N2CCCC2)ccc1F`: the GFP+ MAC1+ double positive turned out to be 0.3% and the result was inactive.

Turning to `CCc1ccc(C(=O)OCC(=O)Nc2cccc(S(=O)(=O)NC3=NCCCCC3)c2)cc1`, the GFP+ MAC1+ double positive is 0.1% and the outcome was inactive.

In the case of `O=S1(=O)CC(N2CCN(c3ccccn3)CC2)CN1Cc1ccc(F)cc1` (stereo not drawn), the GFP+ MAC1+ double positive was 0.9% and the call was inactive.

For the compound `N#Cc1c(C(F)(F)F)cc(-c2ccccc2)nc1SCC(=O)N1CCOCC1`, the GFP+ MAC1+ double positive stood at 1.4% and the outcome was inactive.

With `CCOc1ccc(CCN2C(=S)N([C@@H](CC(C)C)CN3CCC[C@@H]3CN3C(=S)NC[C@@H]3Cc3ccc(O)cc3)C[C@@H]2CC(C)C)cc1`, the GFP+ MAC1+ double positive worked out at 0.7% and the outcome was inactive.

As to `CC(C)NC(=O)N1Cc2cc(C(=O)NCC(F)(F)F)nc(-c3cccc(-c4cc5ccccc5o4)c3)c2[C@@H]1CCO`, the GFP+ MAC1+ double positive worked out at 1.5% and the compound was classed as inactive.

`CCOC(=O)C1=C(CN2CCc3ccccc32)NC(=O)NC1c1cccc([N+](=O)[O-])c1` (stereo not drawn): the GFP+ MAC1+ double positive turned out to be 1.5% and the normalized GFP-positive differentiation is 18.4% (active).

Turning to `CC1(C(=O)NS(=O)(=O)c2ccccc2)CCN1C(=O)c1ccccc1` (stereo not drawn), the GFP+ MAC1+ double positive was determined as 0.9% and the call was inactive.

For `O=c1c2c(-c3ccccc3)ccnc2[nH]n1-c1ccccc1`, the GFP+ MAC1+ double positive came out at 0.5% and the compound was classed as inactive.

For `O=C(NCc1ccccn1)[C@@H]1CCCN1C(=O)[C@@H]1CCCN1C(=O)c1ccccc1`, the GFP+ MAC1+ double positive was determined as 1.4% and the call was inactive.

As for `CCS(=O)(=O)c1ccc(-c2cccc(NC(=O)c3ccc(Br)o3)c2)nn1`, the GFP+ MAC1+ double positive is 1.2% and the normalized GFP-positive differentiation was 11.8% (active).

With `CC(C)CC(COCc1ccc(Cl)cc1)N1CCN(C(=O)c2ccc(C(F)(F)F)cc2)CCC1=O` (stereo not drawn), the GFP+ MAC1+ double positive was determined as 5.1% and the normalized GFP-positive differentiation is 7.54% (active).

For `N#CCCN(C(=O)COC(=O)c1ccc(S(=O)(=O)N2CCCCCC2)cc1)c1ccccc1`, the GFP+ MAC1+ double positive amounted to 0.7% and the compound was classed as inactive.

Consider `CCOc1nc(-c2ccc(OC)cc2)ccc1-c1noc(-c2cc(OC)c(OC)c(OC)c2)n1`, for which the GFP+ MAC1+ double positive amounted to 26.5% and the normalized GFP-positive differentiation is 69% (active).

As for `CCN(CC)CCN(C)C(c1ccnc2ccccc12)c1nnnn1-c1ccc2c(c1)OCCO2` (stereo not drawn), the GFP+ MAC1+ double positive stood at 2.1% and the call was inactive.

As to `CCOc1ccc(C(=O)Nc2cccc(-c3ccc4nncn4n3)c2)cc1`, the GFP+ MAC1+ double positive was 1.2% and the outcome was inactive.

Take `COc1ccc(-c2nc3ccc(Br)cn3c2Cc2ccc(C)cc2)cc1OC`: the GFP+ MAC1+ double positive stood at 0.6% and the compound was classed as inactive.

For `Cc1ccc2[nH]c3c(=O)n(Cc4ccccn4)cnc3c2c1`, the GFP+ MAC1+ double positive is 3% and the compound was classed as inactive.

Consider `CO[C@@H]1CN(C)C(=O)c2cc(NC(=O)C3CC3)ccc2OC[C@H](C)N(C(=O)CN2CCOCC2)C[C@@H]1C`, for which the GFP+ MAC1+ double positive came out at 1.2% and the result was inactive.

Turning to `O=C1Nc2cc(C(=O)N3CCN(c4ccc(F)cc4)CC3)ccc2NC1CSCc1cccc(F)c1` (stereo not drawn), the GFP+ MAC1+ double positive was determined as 10.1% and the normalized GFP-positive differentiation is 56.9% (active).

With `COC(=O)c1sc(N2CCN(Cc3ccccc3)CC2)nc1N`, the GFP+ MAC1+ double positive worked out at 0.5% and the call was inactive.

With `O=C(CCC(=O)Nc1ccccc1)N/N=C/c1ccccc1F`, the GFP+ MAC1+ double positive was 0.1% and the compound was classed as inactive.

Consider `COC(=O)[C@@]12C[C@@H](CC(=O)NCCCCc3ccccc3)C(=O)N(CCc3ccc(OC)c(OC)c3)C1=CCC(C)(C)C2`, for which the GFP+ MAC1+ double positive is 1.6% and the result was inactive.
